Compound activity: PubChem BioAssay, National Center for Advancing Translational Sciences (NCATS)
Pf growth 96h: inhibits malaria parasite growth, 96 h; P. falciparum luciferase reporter growth, 96 h; Potency, µM (titrated, usually from 28.7 µM), without a hit: at the top dose activity change, negative = inhibition, actives largely listed as inhibitors; 320,000 tested, 6.9% active; further: potency means the concentration at half of the fitted maximal effect; on the % scale 0 is the no-effect control and ±100 the full control effect
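Erythrocytes infected with luciferase-expressing P. falciparum were dispensed at 2% hematocrit and 0.05% parasitemia (final), then incubated with compounds 96 hours at 37 C in 5% CO2. Luminescence after detection reagent addition reported growth.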
Pf growth 48h: inhibits P. falciparum growth in the first generation, 48 h | 310,000 tested, 5.9% active | P. falciparum luciferase growth in erythrocytes, 48 h | Potency, µM (doses to about 28.7 µM), without a hit: at the highest dose activity change, negative = inhibition, usual class: inhibitors; further: potency means the concentration at half of the fitted maximal effect; on the % scale 0 is the no-effect control and ±100 the full control effect
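First compound was added to culture medium, then infected red cells at 0.1% parasitemia and 2% hematocrit (final). After incubation at 37 C under 5% CO2, luciferase detection reagent was dispensed and light output recorded.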
HCV inhibitor: blocks hepatitis C virus. Potency, µM (doses to about 41.8 µM), for the others: at the top dose activity change, negative = inhibition, actives largely listed as inhibitors. 340,000 tested, 3.4% active. AID 651820. Huh7.5.1 HCVcc-Cre infection, luciferase reporter, 44 h; further: potency means the concentration at half of the fitted maximal effect; on the % scale 0 is the no-effect control and ±100 the full control effect
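Seed cells (1,000/well) for 4 h; treat with compound and infect with HCVcc-Cre, moi about 0.5. Incubate 44 h, then detect luciferase activity.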
SARS PLP yeast: blocks SARS-CoV papain-like protease in a yeast assay. S. cerevisiae expressing SARS-CoV PLpro, growth rescue. Potency, µM (titrated, usually from 32.9 µM), without a hit: at the highest dose activity, positive = growth rescue, usual class: activators. 330,000 tested, 0.19% active. AID 485353; calls by dose curve; further: potency means the concentration at half of the fitted maximal effect; 0% is about no effect; nearly all actives have a fitted effect of over 55% in size
HCMV inh: inhibitors of human cytomegalovirus | activity change, negative = inhibition, % at 57.5 µM | 410,000 tested, 4.5% active | HFF cells, HCMV-luciferase reporter, 72 h; stronger effect = lower value | AID 1259415; in the data active means activity change below about -60%; inconclusive means no clear call, values can overlap the other calls; inactive means above about -39%; further: on the % scale 0 is the no-effect control and ±100 the full control effect
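Two compound doses tested in HFFs infected with HCMV-luciferase, MOI 1 PFU/cell, 72 h at 37C. Lysate luminescence read with OneGlo; data normalized against buffer-only and 10uM Salinomycin inhibitor controls.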
Sm TGR inh: blocks Schistosoma mansoni thioredoxin glutathione reductase; Q962Y6; purified TGR, DTNB reduction, TNB absorbance 405 nm; Potency, µM (titrated, usually from 114 µM), inactives show top-dose activity change, negative = inhibition, actives largely listed as inhibitors; 360,000 tested, 3% active; AID 485364; further: potency means the concentration at half of the fitted maximal effect; on the % scale 0 is the no-effect control and ±100 the full control effect; nearly all actives have a fitted effect of over 60% in size
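TGR 20 nM + NADPH 100 uM (dispensed conc.), cpd preinc 15 min RT; start with NADPH (500 uM addition) then DTNB (15 mM addition). Kinetic TNB absorbance, 405 nm filter. Four-parameter Hill fit across titration.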
* hit, by the source's call; ? = inconclusive; · = no result shown; [ ] = another dose, or the depositor's remark. A selection: hits, their analogues and other compounds. The true share with any hit is near 15%. Unless noted, the call rests on the fitted dose curve; in most records, active means well fitted curve in the direction sought with a large enough effect; inconclusive means small, poorly fitted or top-dose-only effect, or another doubt; inactive means no such curve, though single readings can be large; an effect the other way counts as inactive or inconclusive.

SMILES	Pf growth 96h	Pf growth 48h	HCV inhibitor	SARS PLP yeast	HCMV inh	Sm TGR inh
O=C(CSc1ccc2ccccc2c1)Nc1ccc(S(=O)(=O)Nc2nccs2)cc1	-4.5%	3.5%	-6.1%	-1.0%	-25.0	-7.1%
O=C(c1cccc(S(=O)(=O)NCc2ccccc2)c1)N1CCCCC1	13.6%	-26.2%	10.3%	-2.5%	-8.3	0.9%
O=C(N/N=C\c1cn(-c2ccccc2)nc1-c1ccccc1)c1ccc(Br)o1	4.15µM*	9.28µM*	3.98µM*	-12.3%	75.3	13.9%
CCC1(C)Cc2nc3[nH]c(=S)n(-c4ccccc4)c(=O)c3cc2CO1 (configuration not stated)	7.38µM*	-6.3%	-6.1%	-15.8%	-63.0*	-0.2%
CC(C)(C)[C@@H]1C=C(C(=O)NCc2ccccc2)O[C@H](OCc2ccc(CO)cc2)C1	-16.4%	-11.5%	35.6%[8.37 µM]	-0.5%	-1.5	-19.9%
CCN(C(=O)CN1C(=O)NC2(CCC(C)CC2)C1=O)C1CCCCC1 (configuration not stated)	·	·	·	·	-27.4	·
CN1CCN(c2nc3ccccn3c(=O)c2C=C(C#N)C#N)CC1	28.4%	-10.1%	19.2%	-0.4%	-26.0	-25.8%
O=C(/C=C/c1ccco1)Nc1nc(-c2ccccc2)cs1	27.0%	126.9%	?	-59.0%	-10.4	-26.5%
Cc1ccc(Cc2c(-c3ccc(F)cc3)nc3cc(C)ccn23)cc1	·	·	·	·	2.2	·
Cc1ccc(-c2csc(NC(=O)c3ccc([N+](=O)[O-])o3)n2)cc1	2.62µM*	13.1µM*	14.1µM*	-14.6%	-26.1	-19.1%
Cc1cccc(N=C2Sc3nc4c(C)c(C)ccc4cc3CN2CCN2CCOCC2)c1	7.38µM*	11.7µM*	12.6µM*	-9.4%	-6.9	-11.5%
CCOC(=O)c1c(NC(=O)c2ccc(N3C(=O)[C@@H]4[C@H](C3=O)[C@H]3C=C[C@@H]4C3)cc2)sc2c1CCCC2	?	11.1%	?	-24.0%	5.6	-4.2%
O=C(Nc1ccc(-n2nncc2-c2ccco2)cc1)c1cc2ccccc2oc1=O	11.7µM*	2.9%	1.2%	-0.1%	·	-3.4%
CC1=C[C@]23OC(C)(C)C[C@@]2(C)C[C@H](C)C3=CC1=O	·	·	·	·	18.1	·
Cc1ccc(-n2nc3ccc(N)cc3n2)cc1C	185.0%	0.0%	-0.9%	-4.5%	43.3	-0.4%
Clc1nc(-c2ccccn2)nc2scc(-c3ccccc3)c12	-43.5%	?	?	-76.2%	-66.3*	-11.9%
O=C(CCNC(=O)c1ccc([N+](=O)[O-])cc1)NCc1ccco1	-32.3%	-21.7%	15.5%	-3.3%	-72.0*	-6.9%
Cc1cc([N+](=O)[O-])ccc1NC(=O)C[n+]1ccc(N(C)C)cc1	26.2%	-12.4%	5.6%	0.7%	-99.9*	0.6%
COc1ccc(-c2[nH]ncc2CN(CCO)Cc2cccs2)c(F)c1	?	22.5%	-27.0%	-5.3%	0.0	4.4%
CCN(CC)c1ccc(/C=N/NC(=O)CNC(=O)C2COc3ccccc3O2)c(O)c1 (configuration not stated)	?	?	11.2µM*	?	-96.9*	11.1%
CC(Sc1nnc(C2CC2)n1-c1ccccc1)C(=O)N1CCCC1 (configuration not stated)	?	33.2%	14.8%	-0.4%	-17.5	31.6µM*
CCOC(=O)Cc1csc(NC(=O)/C=C/c2ccc(Cl)cc2)n1	?	52.3%	11.2µM*	0.3%	?	4.9%
